The record followed here is PubChem BioAssay (EPA / NIEHS).

Structures are written as SMILES. “And” between values parts separate entries of the source, which are not always exact repeats. Equal values may be shown once. Inconclusive results are not listed. Some compounds were tested as several samples or in several runs, with calls that do not always agree. The source made the active and inactive calls. Rule for the calls, unless noted: active = hit-call score of the fitted dose curve at least 0.9, where 1 is the maximum; inactive = score below 0.9.

In assay [1] the target is Myc proto-oncogene protein (Homo sapiens) (UniProt P01106). The assay can be described thus: ATG_Myc_CIS: Attagene CIS-FACTORIAL HepG2 Assay for human Myelocytomatosis (Myc) Proto-Oncogene Transcription Factor (AID 2282990). The conditions noted are these: HepG2, Attagene cis-reporter transcription factor activity; actives raise or lower the signal. A digest of the protocol: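 Transiently transfected HepG2 cells bearing cis-promoter reporter units for endogenous transcription factors; 24 h exposure. Reporter mRNA measured by RT-PCR, 6-FAM primer extension, HpaI cut and capillary electrophoresis; bidirectional fit relative to DMSO.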
Chain of Myc proto-oncogene protein (Homo sapiens) (P01106 whole entry, looked up): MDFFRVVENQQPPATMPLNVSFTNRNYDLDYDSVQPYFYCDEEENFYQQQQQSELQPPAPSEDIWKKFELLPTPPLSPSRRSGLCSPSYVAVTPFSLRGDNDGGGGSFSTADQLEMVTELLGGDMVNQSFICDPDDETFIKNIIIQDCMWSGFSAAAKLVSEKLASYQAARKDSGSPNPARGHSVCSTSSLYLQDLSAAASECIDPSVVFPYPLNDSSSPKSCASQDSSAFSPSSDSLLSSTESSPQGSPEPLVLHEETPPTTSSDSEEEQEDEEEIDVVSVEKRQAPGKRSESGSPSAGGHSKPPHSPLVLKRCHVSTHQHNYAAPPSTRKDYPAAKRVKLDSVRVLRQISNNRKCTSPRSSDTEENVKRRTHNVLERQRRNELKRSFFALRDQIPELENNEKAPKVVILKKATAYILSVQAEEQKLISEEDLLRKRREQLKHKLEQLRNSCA

A short description of assay [2]: ATG_NRF2_ARE_CIS: Attagene CIS-FACTORIAL HepG2 Assay for human Nuclear Factor Erythroid 2 Related Factor 2 (NFR2) response to Antioxidant Response Elements (ARE) (AID 2282992).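 For AC50: reporter mRNA level measured by RT-PCR and capillary electrophoresis fluorescence.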 The following applies: HepG2 Attagene ARE/NRF2 reporter, transcription factor activity; actives raise or lower the signal. A digest of the protocol: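 HepG2 cells transiently transfected with multiplexed cis-element reporter constructs, 24 h after chemical dosing; reporter mRNA quantified by RT-PCR, fluorescent primer extension, HpaI digestion and capillary electrophoresis. Bidirectional fit relative to DMSO.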

A short description of assay [3]: ATG_Oct_MLP_CIS: Attagene CIS-FACTORIAL HepG2 Assay for human Octamer-Binding Transcription Factor (Oct) (AID 2282993). The conditions noted are these: HepG2 Attagene cis-factorial Oct reporter, mRNA; actives raise or lower the signal. A digest of the protocol:
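Read-out: reporter mRNA via RT-PCR plus capillary electrophoresis of 6-FAM-labelled fragments. Transiently transfected HepG2, 24 h exposure, endogenous TF activity on cis elements. Gain or loss of signal fitted relative to DMSO.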

Assay [4] concerns the target Cellular tumor antigen p53 (Homo sapiens) (UniProt P04637). The assay can be described thus: ATG_p53_CIS: Attagene CIS-FACTORIAL HepG2 Assay for human p53 Transcription Factor (AID 2282994). The conditions noted are these: HepG2 p53 cis-element reporter, Attagene mRNA; actives raise or lower the signal. A digest of the protocol:
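HepG2 cells transiently transfected with cis-regulated multiple reporter transcription units, dosed 24 h. Reporter mRNA measured by RT-PCR, 6-FAM primer extension, HpaI digestion and capillary electrophoresis; bidirectional fit relative to DMSO.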

The nature of assay [5]: BSK_3C_TissueFactor: BioMAP Diversity Plus: 3C Assay for Tissue Factor Biomarker Activity (AID 2282997). The following applies: BioMAP 3C HUVEC, tissue factor biomarker readout; actives raise or lower the signal. A digest of the protocol: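 Human vascular primary cells (umbilical vein endothelium) received test chemical; Tissue Factor was determined by ELISA at 24 h, and both gain and loss of signal versus DMSO were fitted.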

Assay [6] in a line: BSK_3C_uPAR: BioMAP Diversity Plus: 3C Assay for Urokinase-type plasminogen activator receptor (uPAR) Biomarker Activity (AID 2282998). The following applies: BioMAP 3C HUVEC, uPAR biomarker ELISA; actives raise or lower the signal. A digest of the protocol:
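HUVEC primary cells; 24 h post-dose; uPAR by ELISA; gain or loss of signal fitted bidirectionally vs DMSO baseline.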
Background: In an ELISA, binding on a coated surface is turned into a signal by an enzyme label.

Assay [7] can be described thus: BSK_3C_VCAM1: BioMAP Diversity Plus: 3C Assay for Vascular cell adhesion molecule 1 (VCAM1) Biomarker Activity (AID 2282999). The conditions noted are these: BioMAP 3C HUVEC, VCAM1 ELISA, cytokine-stimulated; actives raise or lower the signal. A digest of the protocol:
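Human umbilical vein endothelial cells (3C system), biomarker read by ELISA 24 h after dosing; bidirectional fit against DMSO baseline. Cytotoxicity tracked by SRB total-protein staining in parallel cultures at biomarker time.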

Assay [8] in a line: BSK_4H_Eotaxin3: BioMAP Diversity Plus: 4H Assay for Eotaxin 3 Biomarker Activity (AID 2283000).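 For outcome: CCL26 protein level quantified by ELISA in parallel with SRB cytotoxicity check.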 The conditions noted are these: primary human endothelial cells (HUVEC); actives raise or lower the signal. A digest of the protocol: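 Readout is Eotaxin-3 (CCL26) level by ELISA in primary human umbilical vein endothelial cells harvested 24 h after chemical exposure; activity fitted in both directions against DMSO control.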

Assay [9] addresses human Peroxisome Proliferator-activated Receptor delta (PPARd), PPARD (gene 5467) (UniProt Q03181). The assay can be described thus: ATG_PPARd_TRANS: Attagene TRANS-FACTORIAL HepG2 Assay for human Peroxisome Proliferator-activated Receptor delta (PPARd) (AID 2283002; active = hit-call score of the fitted dose curve at least 0.9, where 1 is the maximum). A digest of the protocol: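 HepG2 cells transiently transfected with GAL4-UAS multiplexed reporter units driven by exogenous chimeric NR-GAL4 proteins; 24 h compound exposure. Reporter mRNA measured by RT-PCR, 6-FAM primer extension, HpaI digestion and capillary electrophoresis; gain of signal fitted relative to DMSO.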

Read-out in assay [10]: Intercellular Adhesion Molecule 1 (ICAM1), ICAM1 (gene 3383)
The assay can be described thus: BSK_3C_ICAM1: BioMAP Diversity Plus: 3C Assay for Intercellular Adhesion Molecule 1 (ICAM1) Biomarker Activity (AID 2283003). The conditions noted are these: primary human endothelial cells (HUVEC); actives raise or lower the signal. A digest of the protocol: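 Human vascular endothelial primary cells, 3C conditions, 24 h treatment. ICAM-1 by ELISA.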

Assay [11] has as its target human Retinoic Acid Receptor beta (RARb), RARB (gene 5915) (UniProt P10826). Briefly: ATG_RARb_TRANS: Attagene TRANS-FACTORIAL HepG2 Assay for human Retinoic Acid Receptor beta (AID 2283004; active = hit-call score of the fitted dose curve at least 0.9, where 1 is the maximum). A digest of the protocol:
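Readout is reporter mRNA induction: RNA reverse-transcribed, PCR-amplified, FAM-labelled, HpaI-cut and resolved by capillary electrophoresis. Transiently transfected HepG2 cells carrying exogenous NR–Gal4 chimeras were dosed for 24 h; activity fitted upward relative to DMSO.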

In assay [12] the target is Retinoic acid receptor alpha (Homo sapiens) (UniProt P10276). Briefly: ATG_RARa_TRANS: Attagene TRANS-FACTORIAL HepG2 Assay for human Retinoic Acid Receptor alpha (RARa) (AID 2283005; active = hit-call score of the fitted dose curve at least 0.9, where 1 is the maximum). A digest of the protocol: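 HepG2 transiently transfected with multiplex GAL4-UAS reporter units including a human RARa–GAL4 chimera; 24 h compound exposure. Reporter mRNA quantified by RT-PCR, 6-FAM labeling and capillary electrophoresis; gain of signal versus DMSO.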
Chain of Retinoic acid receptor alpha (Homo sapiens) (P10276 whole entry, looked up, the tested form may be a part): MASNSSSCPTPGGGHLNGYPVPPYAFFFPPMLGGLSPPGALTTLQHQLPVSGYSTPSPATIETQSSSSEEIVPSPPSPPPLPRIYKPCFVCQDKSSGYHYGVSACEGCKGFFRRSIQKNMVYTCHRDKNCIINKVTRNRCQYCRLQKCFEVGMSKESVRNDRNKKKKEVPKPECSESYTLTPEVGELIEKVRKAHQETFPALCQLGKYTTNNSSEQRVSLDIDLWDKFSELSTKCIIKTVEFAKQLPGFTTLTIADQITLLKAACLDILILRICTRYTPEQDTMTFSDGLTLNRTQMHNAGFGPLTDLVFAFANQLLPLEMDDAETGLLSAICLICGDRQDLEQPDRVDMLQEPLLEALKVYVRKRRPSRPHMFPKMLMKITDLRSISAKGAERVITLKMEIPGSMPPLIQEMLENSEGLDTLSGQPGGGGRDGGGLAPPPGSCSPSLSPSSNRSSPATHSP

Assay [13] can be described thus: BSK_3C_Proliferation: Cell Proliferation Assessment in the BioMAP Diversity Plus: 3C Assay (AID 2283006).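 For AC50: potency may reflect either rise or fall in cell number versus DMSO.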 The conditions noted are these: primary human endothelial cells (HUVEC). A digest of the protocol:
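Proliferation of human vascular endothelial primary cells after 48 h dosing, quantified as SRB-stained protein at 560 nm relative to DMSO.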

Assay [14] concerns the target Peroxisome proliferator-activated receptor gamma (Homo sapiens) (UniProt P37231). The assay can be described thus: ATG_PPARg_TRANS: Attagene TRANS-FACTORIAL HepG2 Assay for human Peroxisome Proliferator-activated Receptor-gamma (PPARg) (AID 2283007; active = hit-call score of the fitted dose curve at least 0.9, where 1 is the maximum). A digest of the protocol: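 Endpoint reflects upward reporter mRNA change versus DMSO controls. Setup: transiently transfected HepG2, GAL4-UAS reporters driven by chimeric NR-Gal4, 24 h incubation, RT-PCR with capillary electrophoresis read-out.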

The target in assay [15] is Nuclear receptor subfamily 1 group I member 2 (Homo sapiens) (UniProt O75469). The assay can be described thus: ATG_PXR_TRANS: Attagene TRANS-FACTORIAL HepG2 Assay for human Pregnane X Receptor (PXR) (AID 2283008; active = hit-call score of the fitted dose curve at least 0.9, where 1 is the maximum). A digest of the protocol: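 HepG2 cells transiently transfected with GAL4-UAS reporter units and PXR-Gal4 chimera, exposed 24 h. Reporter mRNA quantified by RT-PCR, fluorescent labelling, HpaI digestion and capillary electrophoresis; gain of signal vs DMSO.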
Chain of Nuclear receptor subfamily 1 group I member 2 (Homo sapiens) (O75469 whole entry, looked up, the tested form may be a part): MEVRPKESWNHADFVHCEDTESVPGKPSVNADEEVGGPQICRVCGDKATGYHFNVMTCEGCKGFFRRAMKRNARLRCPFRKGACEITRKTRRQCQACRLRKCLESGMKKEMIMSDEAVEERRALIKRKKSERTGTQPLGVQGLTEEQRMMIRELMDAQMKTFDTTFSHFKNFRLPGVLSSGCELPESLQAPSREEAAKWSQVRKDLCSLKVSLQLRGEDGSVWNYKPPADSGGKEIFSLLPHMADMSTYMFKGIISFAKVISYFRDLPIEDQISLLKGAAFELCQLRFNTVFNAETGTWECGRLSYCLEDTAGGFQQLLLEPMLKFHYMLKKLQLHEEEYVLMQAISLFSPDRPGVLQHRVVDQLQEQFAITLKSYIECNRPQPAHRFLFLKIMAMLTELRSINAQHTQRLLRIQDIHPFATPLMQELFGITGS

The target in assay [16] is human Retinoic Acid Receptor gamma (RARg), RARG (gene 5916) (UniProt P13631). The assay can be described thus: ATG_RARg_TRANS: Attagene TRANS-FACTORIAL HepG2 Assay for human Retinoic Acid Receptor gamma (RARg) (AID 2283009; active = hit-call score of the fitted dose curve at least 0.9, where 1 is the maximum). A digest of the protocol: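 HepG2, RARg-GAL4 TRANS system, 24 h exposure; reporter mRNA by RT-PCR + CE fluorescence; increase over DMSO.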
Chain of human Retinoic Acid Receptor gamma (RARg), RARG (gene 5916) (P13631 whole entry, looked up, the tested form may be a part): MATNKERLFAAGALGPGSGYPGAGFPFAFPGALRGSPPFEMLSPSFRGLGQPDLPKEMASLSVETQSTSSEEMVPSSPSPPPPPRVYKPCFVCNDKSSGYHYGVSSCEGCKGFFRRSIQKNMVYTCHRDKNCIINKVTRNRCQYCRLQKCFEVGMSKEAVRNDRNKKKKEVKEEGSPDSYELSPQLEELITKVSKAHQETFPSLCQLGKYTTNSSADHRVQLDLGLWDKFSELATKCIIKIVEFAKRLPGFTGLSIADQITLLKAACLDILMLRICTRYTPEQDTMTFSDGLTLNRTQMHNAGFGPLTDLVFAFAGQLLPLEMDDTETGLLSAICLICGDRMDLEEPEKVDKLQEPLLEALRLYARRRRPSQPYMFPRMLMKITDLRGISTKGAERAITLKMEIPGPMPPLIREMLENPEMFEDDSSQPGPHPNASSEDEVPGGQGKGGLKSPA
The target of assay [17] is human RAR-related Orphan Receptor beta (RORb), RORB (gene 6096) (UniProt Q92753). The assay can be described thus: ATG_RORb_TRANS: Attagene TRANS-FACTORIAL HepG2 Assay for human RAR-related Orphan Receptor beta (RORb) (AID 2283010; active = hit-call score of the fitted dose curve at least 0.9, where 1 is the maximum). A digest of the protocol: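 In this TRANS-format test, human HepG2 cells express chimeric NR-Gal4 fusion proteins driving GAL4-UAS reporters. After 24 h dosing, reporter transcripts are measured by fluorescent RT-PCR/capillary electrophoresis, with DMSO as negative control.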
Chain of human RAR-related Orphan Receptor beta (RORb), RORB (gene 6096) (Q92753 whole entry, looked up, the tested form may be a part): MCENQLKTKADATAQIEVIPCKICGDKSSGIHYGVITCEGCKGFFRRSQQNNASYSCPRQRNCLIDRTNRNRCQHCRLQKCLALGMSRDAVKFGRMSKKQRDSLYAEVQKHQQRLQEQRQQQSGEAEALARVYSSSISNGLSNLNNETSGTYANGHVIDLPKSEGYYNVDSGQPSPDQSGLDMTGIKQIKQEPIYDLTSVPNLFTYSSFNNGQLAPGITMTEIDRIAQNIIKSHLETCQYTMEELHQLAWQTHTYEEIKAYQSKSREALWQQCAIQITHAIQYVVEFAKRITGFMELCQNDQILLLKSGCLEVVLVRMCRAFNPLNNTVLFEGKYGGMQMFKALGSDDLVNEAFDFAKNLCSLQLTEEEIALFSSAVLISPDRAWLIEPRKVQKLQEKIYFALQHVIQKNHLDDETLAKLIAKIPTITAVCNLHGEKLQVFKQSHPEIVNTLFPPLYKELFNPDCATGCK

The nature of assay [18]: ATG_NF_kB_CIS: Attagene CIS-FACTORIAL HepG2 Assay for human Nuclear Factor Kappa B (NF-kB) (AID 2282991). The following applies: HepG2 Attagene cis-factorial NF-kB reporter mRNA; actives raise or lower the signal. A digest of the protocol: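 Endpoint from a 52-component multiplexed HepG2 reporter panel: cis-regulated transcription units transiently transfected, 24 h dosing, reporter mRNA quantified by RT-PCR and capillary electrophoresis, scored as increase or decrease against DMSO.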

Assay [19] addresses human Peroxisome Proliferator-activated Receptor alpha (PPARa), PPARA (gene 5465) (UniProt Q07869). Briefly: ATG_PPARa_TRANS: Attagene TRANS-FACTORIAL HepG2 Assay for human Peroxisome Proliferator-activated Receptor alpha (PPARa) (AID 2283001; active = hit-call score of the fitted dose curve at least 0.9, where 1 is the maximum). A digest of the protocol: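 Measures transcriptional activity of an exogenous chimeric PPARa-Gal4 protein in transiently transfected HepG2 cells after 24 h dosing. Reporter mRNA quantified via RT-PCR and capillary electrophoresis; DMSO served as negative control.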

Chain of Cellular tumor antigen p53 (Homo sapiens) (P04637 whole entry, looked up): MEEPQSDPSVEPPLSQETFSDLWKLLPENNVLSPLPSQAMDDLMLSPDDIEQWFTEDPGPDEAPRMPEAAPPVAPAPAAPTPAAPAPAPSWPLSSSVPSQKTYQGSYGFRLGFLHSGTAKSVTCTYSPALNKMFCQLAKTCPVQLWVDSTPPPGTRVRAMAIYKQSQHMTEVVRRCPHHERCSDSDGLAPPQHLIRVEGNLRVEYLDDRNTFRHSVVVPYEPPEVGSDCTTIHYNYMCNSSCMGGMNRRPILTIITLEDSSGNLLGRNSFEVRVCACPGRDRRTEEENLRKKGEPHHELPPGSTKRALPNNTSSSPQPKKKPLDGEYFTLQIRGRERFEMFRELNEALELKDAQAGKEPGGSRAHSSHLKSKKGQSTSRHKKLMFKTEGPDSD
Chain of human Retinoic Acid Receptor beta (RARb), RARB (gene 5915) (P10826 whole entry, looked up, the tested form may be a part): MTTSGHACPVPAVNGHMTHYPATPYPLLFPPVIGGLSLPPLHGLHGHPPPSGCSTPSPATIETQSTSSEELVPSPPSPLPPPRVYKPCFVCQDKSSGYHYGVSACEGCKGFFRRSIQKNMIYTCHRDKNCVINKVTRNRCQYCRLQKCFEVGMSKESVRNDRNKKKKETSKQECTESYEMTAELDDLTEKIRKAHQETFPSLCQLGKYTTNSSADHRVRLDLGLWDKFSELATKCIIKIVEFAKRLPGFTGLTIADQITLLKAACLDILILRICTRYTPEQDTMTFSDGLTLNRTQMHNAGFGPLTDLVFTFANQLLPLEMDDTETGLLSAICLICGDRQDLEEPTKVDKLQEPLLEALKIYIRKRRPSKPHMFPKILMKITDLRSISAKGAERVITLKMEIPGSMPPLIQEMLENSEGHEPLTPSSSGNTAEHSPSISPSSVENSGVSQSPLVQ
Chain of human Peroxisome Proliferator-activated Receptor delta (PPARd), PPARD (gene 5467) (Q03181 whole entry, looked up, the tested form may be a part): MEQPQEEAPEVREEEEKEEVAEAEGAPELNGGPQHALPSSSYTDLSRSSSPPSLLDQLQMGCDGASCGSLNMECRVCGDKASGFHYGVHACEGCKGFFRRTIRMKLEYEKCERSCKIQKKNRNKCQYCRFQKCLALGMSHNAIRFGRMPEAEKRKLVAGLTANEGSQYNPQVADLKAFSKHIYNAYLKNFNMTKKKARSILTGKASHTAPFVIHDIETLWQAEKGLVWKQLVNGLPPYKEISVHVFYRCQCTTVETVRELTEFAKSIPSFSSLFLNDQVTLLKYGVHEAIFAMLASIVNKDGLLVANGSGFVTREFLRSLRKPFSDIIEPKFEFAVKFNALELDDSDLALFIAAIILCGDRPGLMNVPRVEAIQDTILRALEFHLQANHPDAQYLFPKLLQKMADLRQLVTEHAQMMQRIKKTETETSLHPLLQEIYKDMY
Chain of Peroxisome proliferator-activated receptor gamma (Homo sapiens) (P37231 whole entry, looked up, the tested form may be a part): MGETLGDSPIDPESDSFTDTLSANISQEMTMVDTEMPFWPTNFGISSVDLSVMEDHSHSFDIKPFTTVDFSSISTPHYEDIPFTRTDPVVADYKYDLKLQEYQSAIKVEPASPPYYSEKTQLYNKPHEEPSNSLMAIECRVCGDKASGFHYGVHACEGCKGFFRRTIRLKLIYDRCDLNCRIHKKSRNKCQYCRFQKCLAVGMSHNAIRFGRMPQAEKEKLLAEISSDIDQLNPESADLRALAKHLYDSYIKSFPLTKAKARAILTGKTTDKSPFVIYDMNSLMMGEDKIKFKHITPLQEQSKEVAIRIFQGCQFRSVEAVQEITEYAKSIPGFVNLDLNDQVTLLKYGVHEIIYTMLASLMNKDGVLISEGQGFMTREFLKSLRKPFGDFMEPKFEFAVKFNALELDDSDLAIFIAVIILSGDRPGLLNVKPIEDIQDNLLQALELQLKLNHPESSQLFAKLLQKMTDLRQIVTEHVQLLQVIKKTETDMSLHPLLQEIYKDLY
Chain of human Peroxisome Proliferator-activated Receptor alpha (PPARa), PPARA (gene 5465) (Q07869 whole entry, looked up, the tested form may be a part): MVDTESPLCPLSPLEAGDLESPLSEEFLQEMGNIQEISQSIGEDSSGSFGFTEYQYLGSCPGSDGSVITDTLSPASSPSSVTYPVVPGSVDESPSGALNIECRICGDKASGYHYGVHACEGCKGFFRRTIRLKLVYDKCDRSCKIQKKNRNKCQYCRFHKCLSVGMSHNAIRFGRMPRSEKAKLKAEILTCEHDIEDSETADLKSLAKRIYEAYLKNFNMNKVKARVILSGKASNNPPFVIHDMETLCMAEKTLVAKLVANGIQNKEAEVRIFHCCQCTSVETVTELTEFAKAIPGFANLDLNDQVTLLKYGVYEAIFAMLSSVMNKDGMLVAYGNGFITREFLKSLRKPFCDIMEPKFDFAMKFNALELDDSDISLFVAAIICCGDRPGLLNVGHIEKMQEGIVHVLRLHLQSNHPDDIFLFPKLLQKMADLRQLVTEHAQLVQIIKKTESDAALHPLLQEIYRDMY

As a reminder, the AC50 is the concentration giving half of the maximal activity seen. As to `O=S(=O)(O)C(F)(F)C(F)(F)C(F)(F)C(F)(F)C(F)(F)C(F)(F)C(F)(F)C(F)(F)C(F)(F)C(F)(F)F`, the call in assay [1], in [3], in assay [4], in assay [5], in assay [7] and in assay [8] was inactive. The molecule was called inactive in assay [9], in [10], in assay [11], in assay [12], in assay [14] and in [15]. In addition, the molecule was classed as inactive in assay [16] and in assay [17]. For the same molecule, the AC50 in assay [2] is 47.3 µM (active) and 25.4 µM (active); in assay [6], 24.6 µM (active) and 13.3 µM (active); in [8], 5.83 µM (active); in assay [13], 13.3 µM (active).
On to `CN(C)c1ccc(C(=C2C=CC(=[N+](C)C)C=C2)c2ccccc2)cc1`, for which the half-maximal activity concentration (AC50) in [3] is 2.27 µM (active); in [4], 1.61 µM (active) and 2.64 µM (active); in [5], 0.0152 µM (active); in assay [6], 14.1 nM (active); in assay [7], 0.0273 µM (active); in assay [8] it was 0.0082 µM (active). Further, the AC50 was 0.337 µM (active) in assay [10]; 0.0248 µM (active) in assay [13]; 1.75 µM (active) and 1.45 µM (active) in assay [14]; 3.02 µM (active) in [15]. Moreover, the result in assay [3] and in assay [9] was inactive.
Turning to `CCCCCCCCCCCCOS(=O)(=O)O`, the outcome in [5], in [6], in [8], in assay [10] and in assay [13] was inactive.
As to `CC[N+](CC)(CC)Cc1ccccc1`, the outcome in assay [2], in [3], in assay [4], in [5], in assay [6] and in assay [8] was inactive. Moreover, the molecule was classed as inactive in assay [9], in assay [10], in assay [11], in assay [12], in assay [13] and in assay [15]. In addition, the call in [16] and in assay [17] was inactive.
Regarding `COc1cccc(O)c1`, the molecule was called inactive in assay [18], in assay [2], in [3], in assay [4], in assay [5] and in assay [6]. For the same molecule, the result in [8], in assay [9], in assay [10] and in assay [13] was inactive.
`CCCCc1oc2ccccc2c1C(=O)c1cc(I)c(OCCN(CC)CC)c(I)c1`: the call in [1], in [4], in assay [9], in [14], in assay [15] and in assay [16] was inactive. The AC50 in assay [3] is 27.3 µM (active); in assay [5] it was 10.2 µM (active); in assay [6], 6630 nM (active); in [8], 19.6 µM (active); in assay [10], 23.3 µM (active); in assay [13], 5.66 µM (active).
As for `CS(=O)(=O)c1ccc([C@@H](CC2CCCC2)C(=O)Nc2cnccn2)cc1Cl`, the AC50 in assay [3] was 122 µM (active); in assay [13], 31.6 µM (active); in [15], 3.42 µM (active). The call in assay [4], in [5], in assay [6], in assay [7], in [8] and in assay [19] was inactive. In addition, the result in [9], in assay [10] and in assay [14] was inactive.
`CCN(CCC#N)c1ccccc1`: the outcome in assay [18], in [2], in [3], in assay [11], in assay [12] and in assay [14] was inactive. In addition, the molecule was called inactive in assay [16] and in assay [17]. Besides, the AC50 in assay [15] was 38.1 µM (active).
